Data published in PubChem BioAssay (Tox21).
Records with an inconclusive call do not appear. The source made the active and inactive calls. Unless noted, calls come from the whole dose curve; as a rule, active = well fitted curve in the direction sought with a large enough effect in the repeat runs; inconclusive = weak or mixed curves; inactive = no such curve, though single readings can be large; an effect the other way counts as inactive or inconclusive.

Columns and labels:
[1] = qHTS assay for small molecule agonists of the p53 signaling pathway (AID 651631; calls by dose curve; note: nearly all actives have a fitted effect of over 15% in size)
Procedure, shortened: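 Testing took place in human colorectal HCT-116 cells with stable p53RE-driven beta-lactamase. After 16 h of compound exposure at 37 °C, a FRET substrate was added and fluorescence recorded 2 h later.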

[2] = qHTS assay for small molecules that induce genotoxicity in human embryonic kidney cells expressing luciferase-tagged ATAD5 (AID 651632); note: nearly all actives have a fitted effect of over 15% in size
Procedure, shortened: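 Genotoxicity read-out via ATAD5-luciferase: HEK293T cells, 16 hr compound incubation at 37C, Amplite detection.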

[3] = qHTS assay for small molecule agonists of the p53 signaling pathway - cell viability (AID 651633; calls by dose curve; note: series mostly up to about 83 µM; nearly all actives have a fitted effect of over 30% in size)
Procedure, shortened: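 p53RE-bla cells were treated with compound for 16 hours at 37 C. Cytotoxicity was then measured as CellTiter-Glo luminescence after 30 min at room temperature.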

[4] = qHTS assay for small molecules that induce genotoxicity in human embryonic kidney cells expressing luciferase-tagged ATAD5 - cell viability (AID 651634; calls by dose curve; note: nearly all actives have a fitted effect of over 25% in size)
Procedure, shortened: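 Live-cell protease activity (CellTiter-Fluor, fluorescence) indicates viability. HEK293T cells with luciferase-tagged ATAD5; 15.5 hr compound treatment at 37C.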

[5] = qHTS assay for small molecule disruptors of the mitochondrial membrane potential - cell viability (AID 720634; calls by dose curve;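 note: human HepG2 liver cancer cells; series mostly up to about 83 µM; nearly all actives have a fitted effect of over 20% in size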)
Procedure, shortened: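 Human hepatoma HepG2 cells were treated for 1 hr with test chemicals, then given m-MPI dye and CellTiter-Glo. Cell viability reflects luminescence proportional to cellular ATP.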

[6] = qHTS assay to test for compound auto fluorescence at 590 nm (red) in HepG2 cells (AID 720674)
Procedure, shortened: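 Seeding: 2,000 HepG2 cells/well, MEM/10% FBS, overnight 37 C. Dosing: compound vs DMSO. Incubation: 1 hr, 37 C, 5% CO2. Read: fluorescence 540 ex/590 em, Rose Bengal sodium as red reference.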

[7] = qHTS assay to test for compound auto fluorescence at 535 nm (green) in HepG2 cells (AID 720675)
[8] = qHTS assay to test for compound auto fluorescence at 460 nm (blue) in HEK293 cells (AID 720678)
Procedure, shortened: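 After cell attachment (4-5 hr, 37C), compounds were pinned onto HEK293 monolayers in 10% dialyzed FBS medium. The blue channel (405/460 nm) was read following overnight culture. Equivalency was calculated against triamterene.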

[9] = qHTS assay to test for compound auto fluorescence at 590 nm (red) in HEK293 cells (AID 720679)
Procedure, shortened: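 Plates of HEK293 cells (10% dialyzed FBS) are treated with 23 nL compound or DMSO vehicle after a 4-5 hr attachment period, incubated overnight at 37C, and read for red fluorescence at 540/590nm.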

[10] = qHTS assay to test for compound auto fluorescence at 535 nm (green) in HEK293 cells (AID 720680)
[11] = qHTS assay to test for compound auto fluorescence at 460 nm (blue) in HEK293 cell free culture (AID 720681)
Procedure, shortened: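 Compounds were added to cell-free DMEM with 10% FBS and fluorescence read directly. The blue channel used 405 nm excitation and 460 nm emission, with triamterene as the reference fluorophore.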

[12] = qHTS assay to test for compound auto fluorescence at 535 nm (green) in HEK293 cell free culture (AID 720682)
Procedure, shortened: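 DMEM + 10% FBS, cell-free; cpd or DMSO pinned in; Ex485/Em535 read; output as fluorescein-equivalent signal.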

[13] = qHTS assay to test for compound auto fluorescence at 590 nm (red) in HEK293 cell free culture (AID 720683)
Procedure, shortened: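 Cell-free wells of DMEM with 10% FBS received compound, and intrinsic fluorescence was read at excitation/emission 540/590 nm. Values expressed as equivalence to Rose Bengal sodium.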

[14] = qHTS assay to test for compound auto fluorescence at 590 nm (red) in HepG2 cell free culture (AID 720684)
Procedure, shortened: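 Compound was pinned into wells holding MEM with 10% FBS and no cells, and red fluorescence was read at Ex/Em 540/590 nm. Signal is expressed as auto fluorescence equivalency relative to Rose Bengal sodium.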

[15] = qHTS assay to test for compound auto fluorescence at 460 nm (blue) in HepG2 cell free culture (AID 720685)
Procedure, shortened: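 Compound (23 nL) or DMSO pinned into cell-free MEM with 10% FBS; blue fluorescence read at 405/460 nm excitation/emission, expressed as auto-fluorescence equivalency to triamterene.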

[16] = qHTS assay to test for compound auto fluorescence at 535 nm (green) in HepG2 cell free culture (AID 720686)
[17] = qHTS assay to test for compound auto fluorescence at 460 nm (blue) in HepG2 cells (AID 720687)
Procedure, shortened: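 HepG2 cells in MEM with 10% FBS, attached overnight at 37 C, were exposed to compound or DMSO for 1 hr at 37 C, 5% CO2. Blue fluorescence was read at 405/460 nm, with triamterene as reference fluorophore.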

[18] = target: Glucocorticoid receptor (Homo sapiens) (UniProt P04150); experiment: qHTS assay to identify small molecule agonists of the glucocorticoid receptor (GR) signaling pathway (AID 720691; active = well fitted activation curve with a large enough effect in the signal ratio in the repeat runs, not every such curve was filed as active; the % refers to the signal ratio)
Glucocorticoid receptor (Homo sapiens), sequence (P04150 whole entry, looked up): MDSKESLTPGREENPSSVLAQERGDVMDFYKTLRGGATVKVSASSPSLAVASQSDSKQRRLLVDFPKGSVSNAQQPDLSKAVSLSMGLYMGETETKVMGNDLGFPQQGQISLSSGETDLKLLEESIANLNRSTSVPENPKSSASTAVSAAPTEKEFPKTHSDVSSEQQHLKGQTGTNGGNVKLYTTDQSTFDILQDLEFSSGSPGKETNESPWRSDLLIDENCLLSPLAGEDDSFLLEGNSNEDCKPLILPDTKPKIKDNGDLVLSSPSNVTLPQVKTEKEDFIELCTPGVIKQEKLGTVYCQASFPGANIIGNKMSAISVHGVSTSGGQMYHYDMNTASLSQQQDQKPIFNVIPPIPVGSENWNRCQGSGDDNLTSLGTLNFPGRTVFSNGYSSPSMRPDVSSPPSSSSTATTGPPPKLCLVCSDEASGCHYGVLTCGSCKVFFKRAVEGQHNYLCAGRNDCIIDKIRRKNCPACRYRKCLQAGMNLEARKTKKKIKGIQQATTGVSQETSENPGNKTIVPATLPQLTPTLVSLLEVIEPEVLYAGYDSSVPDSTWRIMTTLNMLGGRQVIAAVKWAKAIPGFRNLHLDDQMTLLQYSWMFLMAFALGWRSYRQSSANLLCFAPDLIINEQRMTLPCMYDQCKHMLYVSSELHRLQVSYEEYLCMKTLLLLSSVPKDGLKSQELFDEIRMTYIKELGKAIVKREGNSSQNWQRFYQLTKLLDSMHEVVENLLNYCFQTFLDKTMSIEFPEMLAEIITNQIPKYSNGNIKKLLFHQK
Procedure, shortened: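 Beta-lactamase reporter activity, read as fluorescence intensity, was measured in GR-bla HeLa cells exposed to compounds for 18 h at 37 C and then loaded with LiveBLAzer B/G FRET substrate for 2 h at room temperature.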

[19] = qHTS assay for small molecule disruptors of the mitochondrial membrane potential (AID 720635)
Procedure, shortened: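 HepG2 cells exposed to compound 1 hr at 37C, then Mito-MPS dye 30 min. Ratio read of aggregate (540/590 nm) versus monomer (490/535 nm) fluorescence.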

[20] = target: Glucocorticoid receptor (Homo sapiens) (UniProt P04150); experiment: qHTS assay to identify small molecule antagonists of the glucocorticoid receptor (GR) signaling pathway (AID 720692; active = well fitted inhibition curve with a large enough effect in the signal ratio in the repeat runs, not every such curve was filed as active; the % refers to the signal ratio)
Procedure, shortened: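 Fluorescence from cleaved LiveBLAzer B/G FRET substrate reports GRE-driven beta-lactamase in HeLa cells; compounds are tested against 5 nM dexamethasone (final) over 18 h at 37 C, substrate incubation 2 h at room temperature.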
% is set by controls: 0 for no effect and ±100 for the full control effect.

CN1CCN(CCCN2c3ccccc3Sc3ccc(S(=O)(=O)N(C)C)cc32)CC1
inactive: Potency [1] | Potency [2] | Potency [3] | Potency [4] | Potency [5] | fluorescence, relative to Rose Bengal [6] -0.708% [at 18.6 µM] | fluorescence, % of fluorescein control [7] -0.102% [at 18.6 µM] | fluorescence, % of triamterene [8] 0.42% [at 18.6 µM] | fluorescence, % of fluorescent control [9] 0.005% [at 18.6 µM] | fluorescence, % of fluorescein [10] 0.046% [at 18.6 µM] | fluorescence, % of fluorescent control [11] 0.0966% [at 18.6 µM] | activity change [12] 0.0013% [at 18.6 µM] | fluorescence, % of fluorescent control [13] 0.122% [at 18.6 µM] | fluorescence, % of Rose Bengal [14] 0.748% [at 18.6 µM] | fluorescence, % of fluorescent control [15] 0.208% [at 18.6 µM] | fluorescence, % of fluorescein control [16] 0.0675% [at 18.6 µM] | fluorescence, % of fluorescent control [17] 0.123% [at 18.6 µM] | Potency [18]

CCCCCCOC(=O)C(C)C
inactive: Potency [1] | Potency [2] | Potency [3] | Potency [4] | Potency [5] | Potency [19] | outcome [6] | outcome [7] | Potency [8] | outcome [9] | outcome [10] | Potency [11] | outcome [12] | outcome [13] | outcome [14] | Potency [15] | Potency [17]

O=C(O)c1ccc(CO)o1
inactive: Potency [1] | Potency [2] | Potency [3] | Potency [4] | Potency [5] | Potency [19] | outcome [6] | outcome [7] | Potency [8] | outcome [9] | outcome [10] | Potency [11] | outcome [12] | outcome [13] | outcome [14] | Potency [15] | outcome [16] | Potency [17] | Potency [18] | Potency [20]

O=C(O)c1cccc(O)c1
inactive: Potency [1] | Potency [2] | Potency [3] | Potency [4] | Potency [5] | Potency [19] | outcome [6] | outcome [7] | Potency [8] | outcome [10] | Potency [11] | outcome [12] | outcome [13] | outcome [14] | Potency [15] | Potency [17]

COc1ccc(CCC(=O)c2c(O)cc(O[C@@H]3O[C@H](CO)[C@@H](O)[C@H](O)[C@H]3O[C@@H]3O[C@@H](C)[C@H](O)[C@@H](O)[C@H]3O)cc2O)cc1O
inactive: Potency [1] | Potency [2] | Potency [3] | Potency [4] | Potency [5] | outcome [6] | outcome [7] | Potency [8] | outcome [9] | Potency [11] | outcome [12] | outcome [13] | outcome [14] | Potency [15] | outcome [16] | Potency [17] | Potency [18]

CCOC(=O)/C=C/C(=O)O
inactive: Potency [1] | Potency [2] | Potency [3] | Potency [4] | Potency [5] | outcome [6] | outcome [7] | Potency [8] | outcome [9] | outcome [10] | Potency [11] | outcome [12] | outcome [13] | outcome [14] | Potency [15] | Potency [17]

CN(C(=O)C(Cl)Cl)c1ccc(OC(=O)c2ccco2)cc1
inactive: Potency [1] | Potency [2] | Potency [3] | Potency [4] | Potency [5] | outcome [6] | outcome [7] | Potency [8] | outcome [9] | Potency [11] | outcome [12] | outcome [13] | outcome [14] | Potency [15] | outcome [16] | Potency [17] | Potency [18] | Potency [20]
